PfM18AAP inh = blocks P. falciparum M18 aspartyl aminopeptidase; inhibition, % at 7.35 µM; 290,000 compounds, 1.2% hits; recombinant PfM18AAP, H-Glu-NHMec fluorogenic cleavage;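 active means inhibition above the campaign mean inhibition over all tested compounds plus 3 SD, cut at about 28% in these data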;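 further: 0% = plate median of test compound wells and 100% = 2 mM ZnCl2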
Platelet DG rel = modulates dense granule release in human platelets; human platelet-rich plasma, SFLLRN dense granule ATP release, luminescence; inhibition, %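 (compounds screened at 7.5 µM in platelet-rich plasma)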; 300,000 compounds, 0.22% hits; AID 1663;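 active means mean replicate score, as percent of positive control, at or above 50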
ABHD5-PLIN5 inh = inhibitors of human ABHD5-perilipin-5 interaction. Q00G26+Q8WTS1. Split G. princeps luciferase complementation, luminescence, 4 h. inhibition, % at 4 µM. 360,000 compounds, 0.78% hits. AID 602281;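 active means inhibition above the mean inhibition across every tested compound plus 3 SD, cut at about 22% in these data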;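 further: 0% = DMSO only wells and the 100% control is not disclosed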
Target sequence (Q00G26 whole entry, looked up): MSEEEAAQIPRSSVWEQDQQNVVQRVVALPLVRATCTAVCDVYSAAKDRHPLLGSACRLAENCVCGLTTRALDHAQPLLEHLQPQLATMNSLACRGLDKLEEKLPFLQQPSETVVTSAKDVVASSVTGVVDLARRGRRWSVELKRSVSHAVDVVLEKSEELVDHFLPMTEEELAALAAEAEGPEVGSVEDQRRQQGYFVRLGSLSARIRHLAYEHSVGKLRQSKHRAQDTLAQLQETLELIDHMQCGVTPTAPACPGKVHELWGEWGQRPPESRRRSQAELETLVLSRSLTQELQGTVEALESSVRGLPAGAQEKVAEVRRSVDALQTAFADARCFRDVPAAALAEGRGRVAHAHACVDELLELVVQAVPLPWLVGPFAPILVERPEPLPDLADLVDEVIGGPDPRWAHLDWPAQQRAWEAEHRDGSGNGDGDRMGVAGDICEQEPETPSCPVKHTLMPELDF
Target sequence (Q8WTS1 whole entry, looked up): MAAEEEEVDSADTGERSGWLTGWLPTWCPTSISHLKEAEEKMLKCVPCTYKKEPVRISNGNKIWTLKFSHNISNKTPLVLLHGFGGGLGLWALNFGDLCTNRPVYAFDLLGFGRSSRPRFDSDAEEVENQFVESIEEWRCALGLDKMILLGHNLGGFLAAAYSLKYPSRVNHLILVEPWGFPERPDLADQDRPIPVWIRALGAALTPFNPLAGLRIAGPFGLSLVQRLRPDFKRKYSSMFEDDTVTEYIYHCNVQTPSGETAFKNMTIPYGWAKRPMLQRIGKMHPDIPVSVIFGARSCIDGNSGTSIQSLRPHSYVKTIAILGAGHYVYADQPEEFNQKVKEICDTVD
Rce1 inh = inhibitors of yeast Ras-converting enzyme; Q03530; yeast membranes, quenched prenylated peptide cleavage fluorescence; calls only; 290,000 compounds, 0.27% hits;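 active means fall in fluorescence gain of 50% or more versus controls, with final raw signal at or below 3038400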;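 further: plate controls were neutral control wells for no effect and wells lacking membranes for full effect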
Exocytosis inh = blocks lytic granule exocytosis; TALL-104 LAMP-1 surface exposure, flow cytometry; cells stimulated with thapsigargin and PMA; inhibition, % at 10 µM; 360,000 compounds, 0.66% hits; AID 651702;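 active means inhibition above about 55%, limit read from the data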
Granule exo CP1 = lytic granule exocytosis inhibition | shares compounds with Exocytosis inh | TALL-104 cells, LAMP-1 externalization, flow cytometry; stimulated with PMA plus thapsigargin | inhibition, % at 10 µM | 1,500 compounds, 11% hits | AID 651954; in the data active means inhibition above about 60%;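 further: 0% = stimulated vehicle wells and 100% = unstimulated wells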
* hit, by the source's call; i = inactive; / = not tested or not shown; + = active, no number. In the library only some 2.6% were active in any assay of this set; here they are far more common.

SMILES	PfM18AAP inh	Platelet DG rel	ABHD5-PLIN5 inh	Rce1 inh	Exocytosis inh	Granule exo CP1
CCN(Cc1ccccc1)S(=O)(=O)c1ccc(C(=O)N(CCCN(C)C)c2nc3cc4c(cc3s2)OCO4)cc1	3	0	16	i	66*	55
CC(=O)c1cccc(OC(=O)c2ccccc2)c1	/	/	1	/	9	/
Cc1cccc(CS(=O)(=O)Cc2ccc(C(=O)NCC3CCCO3)o2)c1 (stereo not given)	0	-11	0	i	-1	/
CCc1cccc(C)c1NC(=O)c1cccc(N(C)C)c1	19	-2	-6	i	70*	-13
c1ccc(Nc2nc(NCc3ccco3)c3ccccc3n2)cc1	3	7	-1	i	77*	6
C=CCN1C(=O)C(CC(=O)Nc2ccc(OCCC)cc2)N(CCCN2CCN(Cc3ccccc3)CC2)C1=S (stereo not given)	0	4	16	i	58*	21
O=C(CSc1ncnc2c1cnn2CCc1ccccc1)Nc1cccc(C(F)(F)F)c1	6	-1	-5	i	83*	3
O=C(CN1CCN(S(=O)(=O)c2ccccc2)CC1)NC(=O)NC1CCCCC1	-1	-7	-5	i	-1	/
CCOC(=O)C1C(=O)C(=O)N(Cc2ccccc2)C1C(=O)OCC (stereo not given)	/	/	-4	/	-1	/
COc1ccc2nc3cc(Cl)ccc3c(Nc3cc(C(C)C)c(O)cc3C)c2c1	-3	7	9	i	62*	54
N#Cc1cccc(CN2CCCN(Cc3ccc(F)cc3)S2(=O)=O)c1	12	-7	7	i	85*	-6
O=C(C1CCC(C(=O)N2CCc3ccccc32)CC1)N1CCc2ccccc21 (stereo not given)	1	-5	1	i	6	/
O=C(Nc1sc2c(c1C(=O)NCc1ccco1)CCCC2)c1ccc2c(c1)OCO2	3	-10	3	i	59*	-2
O=C(CN1CCN(C(c2ccccc2)c2ccccc2)CC1)N1CCN(c2ccccc2)CC1	2	4	4	i	71*	-1
CC1(C2CC2)NC(=O)N(CC(=O)NCC(=O)Nc2ccc(F)c(F)c2F)C1=O (stereo not given)	/	/	-4	/	56*	-12
O=c1cc(-c2cc3ccccc3o2)c2cc(O)ccc2o1	12	13	15	i	-9	/
CCc1ccc(/C=N/NC(=S)NCCc2ccccc2)cc1	-10	9	-5	i	-3	/
Cc1cc(NCCCOC(C)C)n2c(nc3ccccc32)c1C#N	2	11	-5	i	62*	-14
CC(=O)c1c(C)n(-c2cccc(Cl)c2)c2ccc(O)cc12	4	-20	-4	i	81*	-2
Nc1nc(C(=O)N2CCOCC2)nn1S(=O)(=O)c1ccc(Cl)cc1	-5	1	0	i	2	/
CCOC(=O)c1c(C)oc2c1c(C(c1cccnc1)N1CCOCC1)c(O)c1ccccc12 (stereo not given)	-6	5	-30	i	98*	83*
COC(=O)c1c(NC(=O)C2CC2)sc(C(=O)Nc2ccccc2)c1C	7	-43	1	i	75*	-14
C[C@H]1CN([C@@H](C)CO)C(=O)CCCn2nncc2CO[C@H]1CN(C)C(=O)Nc1ccc(N2CCCCC2)cc1	/	/	16	/	1	/
CCOC(=O)C1(Cc2ccccc2)CCN(Cc2cc(OC)c3c(c2)OCO3)CC1	5	-2	2	i	60*	-4
O=[N+]([O-])c1ccc(COc2ccc(-c3[nH]ncc3-c3ccccc3)c(O)c2)cc1	-5	30	-2	i	11	/
SMILES	PfM18AAP inh	Platelet DG rel	ABHD5-PLIN5 inh	Rce1 inh	Exocytosis inh	Granule exo CP1
O=[N+]([O-])c1ccc2nc(/C=C/c3ccc(Cl)cc3)[nH]c2c1	-5	1	-7	i	91*	88*
CC1(C)Cc2nc3oc4c(N(CCO)Cc5ccccc5)ncnc4c3cc2CO1	-2	1	-3	i	-2	/
O=C(Nc1ccc([N+](=O)[O-])cc1)C(Cc1ccccc1)N1C(=O)c2cccc3cccc(c23)C1=O (stereo not given)	-15	-2	-1	i	1	/
CCN(C[C@H]1N[C@@](C)(C(=O)OC)[C@H]2C(=O)N(C)C(=O)[C@@H]12)S(=O)(=O)c1ccc(OC(F)(F)F)cc1	/	/	-5	/	0	/
CC1=Nc2ccc(C)cc2/C1=C/c1c(N)n2c(S(=O)(=O)C(C)C)nsc2nc1=O	10	1	2	i	-1	/
COc1ccc(S(=O)(=O)NCc2ccco2)cc1C(=O)N1CCOCC1	7	-16	7	i	0	/
O=C(Nc1nc(-c2ccccc2)cs1)c1ccc2c(=O)n3c(nc2c1)CCCCC3	0	9	0	i	97*	68*
Cc1nn(CC(=O)NCCCN2CCC(Cc3ccccc3)CC2)c(=O)c2cc(-c3ccccc3)nn12	0	-9	0	i	87*	3
COC(=O)c1ccccc1NS(=O)(=O)c1ccc(Cl)nc1	-5	-2	0	i	86*	-11
COc1cc2c(cc1OC)C(c1ccccc1)N(C(=O)c1ccccc1F)CC2 (stereo not given)	5	16	-1	i	7	/
CC(CC12CC3CC(CC(C3)C1)C2)NCc1ccccc1O (stereo not given)	10	3	2	i	61*	-12
CC(C)C[C@H](NC(=O)c1nc[nH]c1C(=O)N1CCC(C)CC1)C(=O)OC(C)(C)C	/	1	5	i	1	/
Cc1ccc2c3c(cccc13)-c1ccccc1C2=O	1	3	-2	i	97*	77*
S=c1nc[nH]c2c1ncn2-c1ccccc1	/	/	6	/	4	/
Nc1c(-c2ccccc2)cnc2ncnn12	-15	3	0	i	0	/
Cc1ccc(-c2nnn(CC(=O)N(Cc3ccco3)C(C(=O)NC3CCCC3)c3cccs3)n2)o1 (stereo not given)	8	-5	10	i	66*	-4
COc1cccc2c1C(=O)c1ccc3ccccc3c1C2=O	17	-32	-27	i	61*	78*
O=C(O)c1nn(CCOc2cccc(Br)c2)c(=O)c2ccccc12	0	3	2	i	73*	-2
CCC1CCc2c(n(C)c3ccccc3c2=O)O1 (stereo not given)	-18	16	4	i	-5	/
COc1ccc(-n2ccc(=O)c(C(=O)Nc3ccc(S(=O)(=O)Nc4nccs4)cc3)n2)cc1	10	6	-11	i	-12	/
COc1cc(C(=O)Nc2sc3c(c2C(=O)NCc2ccco2)CCCC3)cc(OC)c1OC	-5	4	1	i	55	/
CC(=O)N1CCN(S(=O)(=O)c2cccc(C(=O)NCCC3=CCCCC3)c2)CC1	/	-6	-4	i	67*	-10
CN(C)S(=O)(=O)c1cccc(NC(=O)c2ccccc2OCc2ccc(F)cc2)c1	4	-5	12	i	102*	-10
C#CCOC(=O)c1ccccc1C(=O)n1nnc2ccccc21	-8	-2	-7	i	10	/
N#Cc1ccc(CSc2ccccn2)c(Cl)c1	0	-1	10	i	81*	-4
COc1ccc(-c2csc(N3CCC(C(N)=O)CC3)n2)cc1	/	/	10	/	-7	/
